Compound activity as filed in PubChem BioAssay.
SMARCA2 activ – SMARCA2 (BRM) function activators, primary screen, cell-based, luminescence, high throughput | MG213 cells, MMTV-luciferase reporter, dexamethasone, overnight | activation, % at 9.1 µM | 370,000 tested, 1% active | AID 652017, 2013; in the data active = activation above about 7.8%;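 note: 0% = vehicle wells and 100% = reference activator wells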
GRIN3A LBD mod – binders of NR3A ligand-binding domain, primary screen, biophysical, differential scanning fluorimetry, uHTS | NR3A LBD differential scanning fluorimetry, Tm shift; 0% = protein alone, 100% = glycine-bound protein | Tm shift relative to glycine control, % at 25 µM | 340,000 tested, 2.5% active;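 active = melting temperature shift of at least 10% of the positive control shift, at one fixed dose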
NadD inh – inhibitors of S. aureus NadD, primary screen, biochemical, colorimetric, uHTS | Nicotinate-nucleotide adenylyltransferase NadD (Staphylococcus aureus N315) | 360,000 tested, 0.78% active | purified NadD enzyme, colorimetric absorbance read-out | inhibition, % at 20 µM; in the data active = inhibition above about 26%
esBAF inh – Bmi1 luciferase reporter increase in mESCs, primary screen, esBAF inhibitor project, mouse ES cells, Bmi1 luciferase knock-in, single point; AID 602393, 2012; 350,000 tested, 2% active; 24 h; 100% = twice the neutral-well signal; reporter increase, % at 12.5 µM; in the data active = activation above about 40%; inconclusive = no clear call, values can overlap the other calls;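 note: 0% = median of the plate's neutral control wells and 100% = double that signal; a rise in the Bmi1 reporter signal indicates esBAF inhibition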
Vif imaging – HIV Vif self-association inhibitors, primary screen, imaging, HEK293T, single point; 340,000 tested, 0.35% active; HEK293T cells, Vif self-association by quenched fluorescence, 24 h; inhibition, % at 7.49 µM; AID 602346, 2012; in the data active = inhibition above about 50%, passing the limit was not always enough; inconclusive = no clear call, values can overlap the other calls; inactive = below about 31%
SKN-1 block – suppressors of acrylamide-induced Pgst-4::GFP reporter in worms, primary screen, SKN-1 inhibitor project, whole organism, uHTS, GFP/RFP fluorescence ratio, strain VP596; AID 624304, 2012; 360,000 tested, 0.49% active; inhibition, % at 21.8 µM; C. elegans VP596 Pgst-4::GFP/RFP ratio, 24 h;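 active = interference check ratio from 0.5 to 1.5 plus GFP to RFP signal ratio inhibition reaching or exceeding a fixed threshold, cut at about 30% in these data, passing the limit was not always enough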
* marks the source's active call; other numbers are inactive results; ? = inconclusive; / = no result given; ! = a repeat was not active. An excerpt weighted towards active compounds, which were near 5.2% of everything screened.

SMILES	SMARCA2 activ	GRIN3A LBD mod	NadD inh	esBAF inh	Vif imaging	SKN-1 block
COc1cccc(CNC(=O)C[C@@H]2C=C[C@H](NC(=O)C3CC3)[C@@H](CO)O2)c1	/	/	/	3.4	/	/
COc1cccc(/C=N/Nc2nc3ccccc3[nH]2)c1O	-4.3	-11.0	-1.9	62.1*	-1.8	0.3
O=C(Nc1ccccc1Cl)OC1CCCCC1	0.7	5.0	-6.3	56.1*	-2.6	10.1
Nc1ccc(-n2ccnc2)cc1	1.9	-2.8	-4.4	/	-7.4	-17.7
COC(=O)c1ccc(Cn2nc(C(F)(F)F)cc2C)cc1	-2.8	16.7*	6.4	2.2	-1.0	-14.9
C#CCN1C(=O)S/C(=C\c2ccc(-c3ccc(C(=O)O)cc3C)o2)C1=O	7.5	-1.5	9.2	86.4*	-0.7	7.8
O=C(C[C@H]1CC[C@H]2[C@@H](COC[C@H](O)CN2Cc2cccc(-c3ccncc3)c2)O1)N1CCCCC1	/	/	/	32.2	/	/
c1ccc2c(c1)Cn1c-2nc2ccccc21	5.4	1.9	-1.6	27.8	/	-16.7
CCCS(=O)(=O)N1CCCC(C(=O)NCCCN2CCN(c3ccccc3F)CC2)C1 (stereo not given)	-0.4	-0.5	-3.2	6.9	59.0*	-5.1
COc1ccc(/[N+]([O-])=C/c2ccoc2)cc1	4.5	1.4	-0.7	80.4*	2.6	7.5
Cc1nc(NC(=O)CCc2ccccc2)sc1C	-0.1	0.5	2.9	56.7*	-5.0	11.4
CN(C)c1ccc(C(=O)N/N=C/c2cc(Br)cc(Br)c2O)cc1	-2.1	7.2	32.0*	/	5.1	7.4
COc1cc2c(cc1NC(=O)c1cccc(S(=O)(=O)N(C)C)c1)oc1ccccc12	3.4	13.9*	-0.2	/	-2.7	16.8
COc1cc2c(cc1NC(=O)C(C)Sc1ccc(NC(C)=O)cc1)oc1ccccc12 (stereo not given)	-3.9	15.5*	-7.1	/	-0.2	1.5
Cc1cc(C)cc(-n2nnc(C(=O)NCc3ccc(Cl)cc3)c2N)c1	-1.2	32.1*	-8.8	/	/	11.4
Cc1ccc(/C(N)=N/OC(=O)/C=C/c2ccccc2)cc1	2.4	-0.8	-0.4	50.2*	1.9	20.2
COc1ccc(NC(=O)c2sc(NC(=O)COc3ccccc3)nc2C)cc1	1.8	14.4*	-4.8	9.1	2.1	17.1
CC(=O)N(C)C[C@@H]1Oc2ncc(C#Cc3ccc(F)cc3)cc2C(=O)N([C@@H](C)CO)C[C@@H]1C	/	/	/	-1.2	/	/
CCCNC(=O)Nc1ccc2c(c1)C(=O)N(C)[C@@H]1CC[C@H](CC(=O)OC)O[C@H]1CO2	/	/	/	-0.7	/	/
O=C(N/N=C/c1cccc(O)c1)c1cc(-c2ccc3c(c2)OCO3)n[nH]1	-0.9	31.6*	2.2	/	-0.9	-2.0
CCCCN(C(=O)COC(=O)COc1c(C)cc(C)cc1C)c1c(N)n(CCC)c(=O)[nH]c1=O	-2.8	32.1*	-0.7	/	9.3	-0.8
COCC(=O)Nc1ccc2c(c1)C(=O)N(C)[C@H]1CC[C@H](CC(=O)Nc3ccccc3OC)O[C@@H]1CO2	/	/	/	-4.6	/	/
C[C@@H]1CN([C@@H](C)CO)C(=O)c2cc(NC(=O)NC3CCCCC3)ccc2O[C@@H](C)CCCCO[C@H]1CN(C)Cc1ccc(C(=O)O)cc1	/	/	/	0.2	/	/
C[C@H](CO)N1C[C@H](C)[C@@H](CN(C)S(=O)(=O)c2cn(C)cn2)OCCCC[C@H](C)Oc2ccc(NC(=O)NC3CCCCC3)cc2C1=O	/	/	/	-0.4	/	/
Cc1ccc2nc(-c3cccc(Br)c3)cc(C(=O)NC3CC3)c2c1	0.0	13.2*	4.4	/	/	15.9
SMILES	SMARCA2 activ	GRIN3A LBD mod	NadD inh	esBAF inh	Vif imaging	SKN-1 block
CCc1sc(C(=O)Nc2ncccc2O)cc1C	1.5	-0.3	-1.0	-50.5	7.2	1.9
O=C(CSc1ncnc2[nH]ncc12)Nc1nc(-c2ccc(F)c(F)c2)cs1	-4.2	20.2*	0.2	/	-14.4	-9.3
Cc1ccc(C(=O)N2CCc3ccccc32)cc1	4.0	0.7	0.2	51.0*	-1.7	13.2
NNC(=O)Nc1cccc(C(F)(F)F)c1	-0.6	0.1	0.3	-9.4	7.1	-3.1
O=C(Nc1nnc(C2CC2)s1)c1ccc(Cl)nc1	2.4	0.9	1.3	53.0*	-5.1	16.5
CCCOC(=O)c1ccc(NC(=O)COC)cc1	3.6	1.1	-5.0	33.9	3.7	7.7
O=C(/C(=C/c1ccc(Cl)cc1)c1nc2ccccc2[nH]1)c1ccccc1	1.3	25.7*	14.1	-69.3	-5.8	-3.2
CCC(=O)N(C)C[C@@H]1Oc2cc(C#Cc3ccncc3)ccc2S(=O)(=O)N([C@H](C)CO)C[C@H]1C	/	/	/	4.3	/	/
C/C=C/c1cnc2c(c1)C(=O)N([C@@H](C)CO)C[C@@H](C)[C@@H](CN(C)C(=O)Nc1ccc(F)cc1)O2	/	/	/	1.1	/	/
C[C@H](CO)N1C[C@H](C)[C@@H](CN(C)Cc2ccc(-c3ccccc3)cc2)Oc2c(NC(=O)Nc3ccc4c(c3)OCO4)cccc2C1=O	1.3	-4.6	-0.4	43.1*!	0.7	3.9
COc1ccc(/C(N)=N/OC(=O)CN(C)S(=O)(=O)c2ccccc2)cc1	-3.4	2.0	-6.2	/	-1.4	0.3
COc1cc(NS(=O)(=O)c2cc(C(=O)NCCc3ccccn3)ccc2OC)cc(OC)c1	-1.5	10.9*	-0.5	/	-4.0	28.8
CN(C)c1ccc2c(c1)[C@@H]1C[C@@H](CC(=O)NCc3ccncc3)O[C@@H](CO)[C@@H]1O2	/	/	/	-5.6	/	/
C[C@@H]1CN([C@H](C)CO)C(=O)c2cc(C#Cc3ccccn3)cnc2O[C@H]1CN(C)C(=O)c1cnccn1	/	/	/	0.9	/	/
c1ccc(Nc2nc3ccccc3n3nnnc23)cc1	4.6	-1.0	0.2	74.6*	3.7	1.2
NC(=O)C1CCCN(C(=O)c2cccc(S(=O)(=O)N3CCCCCC3)c2)C1 (stereo not given)	-3.0	-1.7	-7.2	1.6	-4.7	-3.3
Cc1nc(SCc2cccc(F)c2)[nH]c(=O)c1C#N	-1.6	12.7*	1.3	-5.8	2.1	8.3
CCC(=O)N1C[C@H](C)[C@H](OC)CN(C)C(=O)c2cc(NC(=O)Nc3ccccc3)ccc2OC[C@H]1C	/	/	/	-2.3	/	/
